Test results published in PubChem BioAssay (Tox21).
Values joined by “and” are separate entries in the source; they are usually repeats but may differ in a detail not shown here. Equal values may be shown once. Results filed as inconclusive are left out. Some compounds were tested as several samples or in several runs, with calls that do not always agree. Active and inactive are the calls of the source. Unless noted, the call rests on the fitted dose curve; in most records, active means well fitted curve in the direction sought with a large enough effect in the repeat runs; inconclusive means weak or mixed curves; inactive means no such curve, though single readings can be large; an effect the other way counts as inactive or inconclusive.

Experiments:
[1] = qHTS assay to identify small molecule phospholipidosis (PLD) inducers (AID 1259344; active means well fitted curve in the direction sought with a large enough effect; an effect the other way counts as inactive or inconclusive)
In short: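 After 4 h attachment on collagen I, HepG2 cells were dosed with compound alongside LipidTOX Red, kept 24 h at 37 C, fixed, and imaged for lamellar phospholipid pits.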

[2] = qHTS assay to identify small molecule HDAC inhibitors (AID 1259364);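 further: wild-type HCT-116 cells with endogenous class I/II HDAC activity; top concentration of the series differs between compounds; nearly all actives have a fitted effect of over 45% in size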
In short: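 HCT-116 wt cells, 1,500/well, overnight attach. Compounds (DMSO) 2 h, 37 °C. HDAC-Glo I/II, 30 min RT. Luminescence.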

[3] = qHTS assay to identify small molecule HDAC inhibitors - cell viability counter screen (AID 1259365); further: series mostly up to about 92 µM; nearly all actives have a fitted effect of over 50% in size
In short: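 HCT-116 (wild type), 1,500 cells/well, overnight 37C/5% CO2; compound in DMSO 2hr; CellTiter-Glo 30min RT; luminescence read.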

[4] = qHTS assay to identify small molecule agonists of the sonic hedgehog signaling (Shh) pathway - cell viability counter screen (AID 1259366); further: nearly all actives have a fitted effect of over 50% in size; further: potency means the concentration at half of the fitted maximal effect
In short: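 CellTiter-Fluor fluorescence read-out, 1 hr at 37C, added after 23hr compound exposure. Cells: 3T3 Gli1-Luc, an NIH/3T3 clone with stably integrated Gli1-Luc reporter, plated 4hr before compound.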

[5] = qHTS assay to identify small molecule antagonists of the sonic hedgehog signaling (Shh) pathway - cell viability counter screen (AID 1259367); further: nearly all actives have a fitted effect of over 55% in size; further: potency means the concentration at half of the fitted maximal effect
In short: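 Conditioned medium drove Shh signaling in 3T3 Gli1-Luc cells exposed to compounds at 37C and 5% CO2. Viability was determined from CellTiter-Fluor fluorescence, with reagent incubated 1 hr after 23 hr of treatment.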

[6] = qHTS assay to identify small molecule agonists of the sonic hedgehog signaling (Shh) pathway (AID 1259368; calls by dose curve;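 further: NIH/3T3-derived 3T3Gli1-Luc cells carrying a stable Gli1-driven firefly luciferase reporter; series mostly up to about 92 µM; nearly all actives have a fitted effect of over 15% in size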)
In short: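 Following a 24 hr incubation with DMSO-dissolved compounds at 37 C, 5% CO2, Gli1-Luc NIH/3T3-derived cells received luciferase reagent for 30 min at room temperature prior to luminescence measurement.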

[7] = qHTS assay to identify small molecule antagonists of the sonic hedgehog signaling (Shh) pathway (AID 1259369; calls by dose curve; further: nearly all actives have a fitted effect of over 45% in size; further: potency means the concentration at half of the fitted maximal effect)
In short: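 Read-out is luminescence from a firefly luciferase gene controlled by the Gli1 response element, in 3T3Gli1-Luc cells pre-incubated 4hr then exposed to compounds and conditioned medium for 24hr.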

[8] = biological target: Estrogen receptor beta (Homo sapiens) (UniProt Q92731); experiment: qHTS assay to identify small molecule agonists of the estrogen receptor beta (ER-beta) signaling pathway (AID 1259377; active means well fitted activation curve with a large enough effect in the signal ratio in the repeat runs, not every such curve was filed as active; the % refers to the signal ratio)
In short: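 Beta-lactamase reporter readout: fluorescence of LiveBLAzer B/G FRET substrate after 2 h at room temperature, following 16 h compound treatment of ER-beta-UAS-bla HEK293T cells at 37C in 2% charcoal-stripped FBS medium.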

[9] = biological target: Estrogen receptor beta (Homo sapiens) (UniProt Q92731); experiment: qHTS assay to identify small molecule antagonists of the estrogen receptor beta (ER-beta) signaling pathway (AID 1259378; active means well fitted inhibition curve with a large enough effect in the signal ratio in the repeat runs, not every such curve was filed as active; the % refers to the signal ratio)
In short: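 ER-beta-UAS-bla HEK293T (GripTite) cells in 2% charcoal-stripped FBS medium were preincubated 6 hr at 37C, dosed with compound, then stimulated with 1 nM E2 (final) for 16 hr; beta-lactamase reporter read by B/G FRET fluorescence after 2 hr substrate loading.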

[10] = biological target: Estrogen receptor (Homo sapiens) (UniProt P03372); experiment: qHTS assay to identify small molecule antagonists of the estrogen receptor alpha (ER-alpha) signaling pathway using the BG1 cell line in the presence of 0.1 nM 17-beta-estradiol (AID 1259244); further: nearly all actives have a fitted effect of over 50% in size; further: potency means the concentration at half of the fitted maximal effect
In short: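 Luciferase signal from VM7Luc4E2 ERE-reporter cells, co-dosed with test compound and 0.1 nM final 17beta-estradiol for 22 h, read with ONE-Glo.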
On the % scale 0 is the no-effect control and ±100 the full control effect.

Estrogen receptor beta (Homo sapiens), sequence (Q92731 whole entry, looked up): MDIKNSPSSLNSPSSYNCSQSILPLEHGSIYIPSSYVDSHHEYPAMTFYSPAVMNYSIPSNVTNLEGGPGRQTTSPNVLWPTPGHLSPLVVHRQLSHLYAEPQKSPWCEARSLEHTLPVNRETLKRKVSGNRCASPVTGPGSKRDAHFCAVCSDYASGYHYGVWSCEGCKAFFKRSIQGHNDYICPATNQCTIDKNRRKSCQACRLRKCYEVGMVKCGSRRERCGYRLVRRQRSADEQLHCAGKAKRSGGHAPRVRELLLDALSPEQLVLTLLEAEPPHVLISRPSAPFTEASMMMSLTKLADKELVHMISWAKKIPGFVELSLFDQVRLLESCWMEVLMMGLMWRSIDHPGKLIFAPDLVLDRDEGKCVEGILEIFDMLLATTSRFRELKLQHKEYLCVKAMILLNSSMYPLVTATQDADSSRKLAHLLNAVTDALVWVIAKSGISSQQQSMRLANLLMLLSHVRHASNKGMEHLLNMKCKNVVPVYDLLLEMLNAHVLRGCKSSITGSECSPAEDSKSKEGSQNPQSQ
Estrogen receptor (Homo sapiens), sequence (P03372 whole entry, looked up): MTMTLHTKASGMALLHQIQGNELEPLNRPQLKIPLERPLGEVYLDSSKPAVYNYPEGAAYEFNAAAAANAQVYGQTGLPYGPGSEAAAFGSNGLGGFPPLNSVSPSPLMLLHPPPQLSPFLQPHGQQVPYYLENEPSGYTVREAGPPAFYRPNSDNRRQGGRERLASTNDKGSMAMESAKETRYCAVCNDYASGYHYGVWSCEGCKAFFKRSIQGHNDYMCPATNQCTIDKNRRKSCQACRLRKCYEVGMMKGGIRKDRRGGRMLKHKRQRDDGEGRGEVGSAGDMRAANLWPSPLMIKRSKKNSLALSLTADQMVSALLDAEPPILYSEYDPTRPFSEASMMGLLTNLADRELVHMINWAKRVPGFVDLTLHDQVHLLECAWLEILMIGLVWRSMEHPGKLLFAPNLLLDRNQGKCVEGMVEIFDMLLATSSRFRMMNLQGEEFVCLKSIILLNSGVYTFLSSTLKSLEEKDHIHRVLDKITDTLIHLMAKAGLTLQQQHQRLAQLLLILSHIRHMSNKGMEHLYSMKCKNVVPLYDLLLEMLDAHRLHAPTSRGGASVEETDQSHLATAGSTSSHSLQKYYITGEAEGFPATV

CCCCCC(N)=O
inactive: outcome [1] | Potency [2] | outcome [3] | Potency [4] | Potency [5] | outcome [6] | Potency [7] | Potency [8] | Potency [9]

O=S1(=O)CC=CC1
6.62 µM (active) and inactive: Potency [7]
inactive: Potency [10] | Potency [2] | outcome [3] | Potency [4] | outcome [6] | Potency [8] | Potency [9]

CCc1cccc(C)c1N
inactive: Potency [10] | Potency [2] | outcome [3] | Potency [4] | outcome [6] | Potency [7]

CC1=C(C)S(=O)(=O)CCS1(=O)=O
active: Potency [7] 21.3 µM and 38.6 µM
inactive: Potency [10] | outcome [3] | Potency [4] | Potency [5] | outcome [6] | Potency [8] | Potency [9]

CC(C)(N)CO
inactive: Potency [10] | outcome [3] | Potency [4] | Potency [5] | outcome [6] | Potency [7] | Potency [8] | Potency [9]

FC(F)(F)c1ccc(Cl)c(Cl)c1
inactive: Potency [10] | Potency [2] | outcome [3] | Potency [4] | outcome [6] | Potency [7] | Potency [8] | Potency [9]

C/C=C1/CC2C=CC1C2 (centres undefined)
inactive: Potency [10] | outcome [3] | Potency [4] | Potency [5] | outcome [6] | Potency [7]

CC(C)c1ccc(S(=O)(=O)O)cc1
inactive: Potency [10] | Potency [2] | outcome [3] | Potency [4] | outcome [6] | Potency [7] | Potency [8] | Potency [9]

O=C=NCCCCCCN=C=O
inactive: Potency [10] | outcome [3] | Potency [4] | Potency [5] | outcome [6] | Potency [7] | Potency [8] | Potency [9]

CCCCCC1=CCCC1=O
inactive: Potency [10] | outcome [3] | Potency [4] | Potency [5] | outcome [6] | Potency [7] | Potency [8] | Potency [9]

CC1=CC(=O)NS(=O)(=O)O1
inactive: outcome [1] | Potency [2] | outcome [3] | Potency [4] | Potency [5] | outcome [6] | Potency [7] | Potency [8] | Potency [9]

CC(O)COCC(C)O (centres undefined)
inactive: Potency [10] | outcome [3] | Potency [4] | Potency [5] | outcome [6] | Potency [7]

COc1ccc(Nc2ccccc2)c(C)c1
inactive: Potency [10] | Potency [2] | outcome [3] | Potency [4] | outcome [6] | Potency [7]

OCCOCCN1CCN(C2=Nc3ccccc3Sc3ccccc32)CC1
inactive: outcome [1] | Potency [2] | outcome [3] | Potency [4] | outcome [6] | Potency [7] | Potency [8] | Potency [9]

CC(=O)c1ccccc1
inactive: Potency [10] | Potency [2] | outcome [3] | Potency [4] | outcome [6] | Potency [7]

NNc1nncc2ccccc12
active: Potency [4] 48.6 µM
inactive: outcome [1] | activity change, negative = inhibition [2] -29.1% [at 19 µM] | outcome [3] | viability change, negative = cytotoxic [4] -0.875% [at 19 µM] | outcome [6] | Potency [7]

CCCCCCCCCCCCS
inactive: Potency [10] | Potency [2] | outcome [3] | Potency [4] | outcome [6] | Potency [7] | Potency [8] | Potency [9]

CCCCC(CC)COC(=O)CCCCC(=O)OCC(CC)CCCC (centres undefined)
inactive: Potency [10] | Potency [2] | outcome [3] | Potency [4] | Potency [5] | outcome [6] | Potency [7] | Potency [8] | Potency [9]

CC(=O)CC(=O)Nc1ccccc1C
inactive: Potency [10] | Potency [2] | outcome [3] | Potency [4] | Potency [5] | outcome [6] | Potency [7] | Potency [8] | Potency [9]

O=[N+]([O-])c1ccc(/C=C/c2ccc([N+](=O)[O-])cc2S(=O)(=O)O)c(S(=O)(=O)O)c1
inactive: Potency [10] | outcome [3] | Potency [4] | Potency [5] | outcome [6] | Potency [7] | Potency [8] | Potency [9]

CCN(CC)c1ccc(C(=O)c2ccccc2C(=O)O)c(O)c1
inactive: Potency [10] | outcome [3] | Potency [4] | outcome [6] | Potency [7] | Potency [8] | Potency [9]

C[C@H]1C[C@@H]2[C@H]([C@@H](O)C[C@@]3(C)[C@H]2CC[C@]3(O)C(=O)CO)[C@@]2(C)C=CC(=O)C=C12
inactive: outcome [1] | outcome [3] | Potency [4] | Potency [5] | outcome [6] | Potency [7]

COc1ccc2cc([C@H](C)C(=O)O)ccc2c1
inactive: outcome [1] | outcome [3] | Potency [4] | Potency [5] | outcome [6] | Potency [7]

CCCSc1ccc2nc(NC(=O)OC)[nH]c2c1
inactive: outcome [1] | outcome [3] | Potency [4] | outcome [6]
active: Potency [5] 2.17 µM

Cc1cccc(O)c1
inactive: Potency [10] | outcome [3] | Potency [4] | Potency [5] | outcome [6] | Potency [7] | Potency [8] | Potency [9]

C=C(C)C(=O)Nc1ccc(Cl)c(Cl)c1
active: Potency [10] 69.3 µM | Potency [7] 17.4 µM and 43.1 µM
inactive: outcome [3] | Potency [4] | Potency [5] | outcome [6] | Potency [8] | Potency [9]

CCCCCCCCCC
inactive: Potency [10] | outcome [3] | Potency [4] | outcome [6] | Potency [7] | Potency [8] | Potency [9]

C[C@H]1C[C@H]2[C@@H]3CCC4=CC(=O)C=C[C@]4(C)[C@@]3(F)[C@@H](O)C[C@]2(C)[C@@]1(O)C(=O)CO
inactive: outcome [1] | outcome [3] | Potency [4] | Potency [5] | outcome [6] | Potency [7]

C=CCNC(N)=S
inactive: outcome [1] | Potency [2] | outcome [3] | Potency [4] | Potency [5] | outcome [6] | Potency [7] | Potency [8] | Potency [9]

O=S(=O)(O)c1ccc2ccccc2c1
inactive: Potency [10] | outcome [3] | Potency [4] | Potency [5] | outcome [6] | Potency [7]

C=CCOC(=O)c1ccccc1C(=O)OCC=C
inactive: Potency [10] | outcome [3] | Potency [4] | outcome [6] | Potency [7]

CCC(O)OC(O)CC (centres undefined)
inactive: Potency [10] | Potency [2] | outcome [3] | Potency [4] | outcome [6] | Potency [7]

CC(=O)CC(=O)Nc1ccccc1
inactive: Potency [2] | outcome [3] | Potency [4] | outcome [6] | Potency [7] | Potency [8] | Potency [9]
